This note sets out measurements from PubChem BioAssay AID1851 (National Center for Advancing Translational Sciences (NCATS), 2009).

The campaign covered roughly 16,000 compounds. About 5,700 (36%) were called active. About 24% were inconclusive and are not listed. The call rests on the fitted dose curve; in most records, active means well fitted curve in the direction sought with a large enough effect; inconclusive means small, poorly fitted or top-dose-only effect, or effect the other way; inactive means no such curve, though single readings can be large or run the other way. This is one part of the list.
On the % scale 0 is the no-effect control and ±100 the full control effect.

For the test, the target named is Cytochrome P450 1A2 (Homo sapiens) (UniProt P05177). Briefly: Cytochrome panel assay with activity outcomes. Conditions: recombinant CYP, pro-luciferin dealkylation, luminescence, p450-cyp1a2; series mostly up to 57.1 µM.
Chain of Cytochrome P450 1A2 (Homo sapiens) (P05177 whole entry, looked up): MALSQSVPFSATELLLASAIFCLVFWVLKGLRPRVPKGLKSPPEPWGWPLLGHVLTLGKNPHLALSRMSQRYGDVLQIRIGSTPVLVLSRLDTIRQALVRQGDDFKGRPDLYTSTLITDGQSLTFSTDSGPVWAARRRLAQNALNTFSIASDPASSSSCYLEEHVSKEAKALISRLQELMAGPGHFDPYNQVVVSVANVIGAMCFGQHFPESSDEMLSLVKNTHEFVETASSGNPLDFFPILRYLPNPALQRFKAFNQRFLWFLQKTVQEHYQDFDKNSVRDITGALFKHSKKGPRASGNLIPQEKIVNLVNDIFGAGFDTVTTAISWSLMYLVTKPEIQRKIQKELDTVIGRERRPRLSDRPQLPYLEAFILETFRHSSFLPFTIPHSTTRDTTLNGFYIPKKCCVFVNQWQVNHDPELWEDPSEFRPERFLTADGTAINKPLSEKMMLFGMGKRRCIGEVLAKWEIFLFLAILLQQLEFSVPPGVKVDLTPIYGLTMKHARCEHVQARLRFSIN
For `COc1ccc(N2CCN(S(=O)(=O)c3ccc4c(c3)CCCC4)CC2)c([N+](=O)[O-])c1`, the AC50 (usually the midpoint of the concentration-response curve, whichever way the signal moves) is “inactive”.
As for `COc1ccccc1-c1ccc2ncnc(NCc3ccccc3)c2c1`, the AC50 was 2000 nM (active).
Same read-out and setting: for `COC(=O)CN(c1ccc(OC)cc1)S(=O)(=O)c1c(C)noc1C` the value was “inactive”; for `c1ccc2sc(SCCSc3nc4ccccc4s3)nc2c1`, 794 nM (active).
On the same count and under the same terms, for `Oc1ccc([C@@H]2CNCCc3c2cc(O)c(O)c3Cl)cc1` the value was “inactive”; for `CO[C@H]1OC[C@@]2(C)[C@@H]3C4=C(CN2C(=O)OC(C)(C)C)[C@H](C)[C@H](CO)[C@H](CO)[C@H]4CC[C@H]13`, “inactive”; for `O=C(Oc1ccccc1)N1CCC2(CCCN(c3cccc(-c4ccccc4)c3)C2)CC1`, “inactive”.
Take `CCOc1ccccc1Oc1coc2cc(OC)ccc2c1=O`: the half-maximal activity concentration (AC50) is 5010 nM (active).
On to `O=C(c1ccncc1)N1CCC2(CC1)CN(c1ccccc1)C2`, for which the AC50 result is “inactive”.
Consider `c1ccc(-c2noc(-c3ccc4ccccc4c3)n2)cc1`, for which the AC50 was 3160 nM (active).
With `CN(c1ccc(C(=O)NC2CC3CCC2C3)cc1)S(C)(=O)=O` (stereo unspecified), the AC50 entry was “inactive”.
Consider `COC(=O)c1ccccc1NC(=O)CSc1nnc(C(CO)NC(=O)c2ccccc2Cl)n1C` (stereo unspecified), for which the AC50 entry was “inactive”.
Consider `Cc1c(-n2cc(C(=O)c3cc(Cl)ccc3O)cc(C#N)c2=O)c(=O)n(-c2ccccc2)n1C`, for which the AC50 entry is “inactive”.
As to `CCCC1(C(=O)OC)C=C2C(=C(C)C(=O)C2C)CN1` (stereo unspecified), the AC50 result is “inactive”.
Turning to `COc1cccc(-c2nccc(NCc3ccccc3)n2)c1`, the AC50 was 501 nM (active).
In the case of `CN[C@@H]1[C@H](O[C@H]2[C@@H](O[C@@H]3[C@@H](O)[C@@H](O)[C@@H](N=C(N)N)[C@@H](O)[C@@H]3N=C(N)N)O[C@@H](C)[C@]2(O)CO)O[C@H](CO)[C@@H](O)[C@@H]1O`, the activity, negative = inhibition is -4.23% [at 25.6 µM] (inactive).
For the compound `COc1ccc(-c2cc(C(F)(F)F)nc(N3CCCCC3)n2)cc1OC`, the AC50 was 631 nM (active).
Regarding `CN1C(=C2C(=O)OC(C)(C)OC2=O)Sc2ccccc21`, the AC50 was 11200 nM (active).
As for `CN(Cc1ccccc1)c1nc(-c2ccc([N+](=O)[O-])cc2)nc2ccccc12`, the AC50 is 1580 nM (active).
In the case of `O=C(CCc1nc2ccccc2c(=O)[nH]1)OCC(=O)N1CCN(S(=O)(=O)c2ccccc2)CC1`, the AC50 result is “inactive”.
In the case of `COC(=O)\C(C(C)=O)=C(/C=C/C=C/C=C/N(C)C)N(C)C`, the AC50 result was “inactive”.
Consider `c1ccc(-c2nnc(SCCC3OCCCO3)o2)cc1`, for which the half-maximal activity concentration (AC50) is 1780 nM (active).
Turning to `CN(Cc1ccco1)c1nc(-c2ccc3c(c2)OCO3)nc2ccccc12`, the AC50 was 501 nM (active).
Still for that read-out and setting: the same measure for `CN(Cc1ccco1)c1nc(-c2cccnc2)nc2ccccc12`: 316 nM (active); for `CN(C)c1ccc(-c2nc(N(C)Cc3ccco3)c3ccccc3n2)cc1`: 631 nM (active).
On to `CCOc1ccc2c(c1)nc(SCC(=O)c1ccc(Br)s1)n2C`, for which the AC50 was 2240 nM (active).
Regarding `COc1ccc(/C=N/OCc2nc3c4c(ncn3n2)Oc2ccc3ccccc3c2C4c2ccccc2)cc1` (stereo unspecified), the AC50 entry was “inactive”.
`CC[N+](C)(C)c1cccc(O)c1`: the activity, negative = inhibition is -2.3% [at 25.6 µM] (inactive).
On to `C1CNCCOCCNCCN1`, for which the AC50 entry was “inactive”.
`COc1cccc(-c2nc(NCc3ccccc3OC)c3ccccc3n2)c1`: the half-maximal activity concentration (AC50) was 631 nM (active).
Same read-out and setting: the same measure for `COc1cccc(-c2ccc3ncnc(NC4CC4)c3c2)c1`: 200 nM (active).
On the same count and under the same terms, the same measure for `CC(C)SC(=N)N`: “inactive”.
For `CN1CCN(C2CC(=O)N(Cc3ccc(N4CCCC4=O)cc3)C2=O)CC1` (stereo unspecified), the AC50 result is “inactive”.
On to `CN(Cc1ccco1)c1nc(-c2ccoc2)nc2ccccc12`, for which the concentration at half-maximal activity (AC50) is 398 nM (active).
Same read-out and setting: for `Cc1ccc2[nH]c3c(N4CCc5ccccc5C4)ncnc3c2c1` the value was 1580 nM (active).
Take `COc1ncc2nc(-c3ccc(F)cc3)c(=O)n(CCc3ccccc3)c2n1`: the AC50 was 398 nM (active).
Regarding `O=C1[C@H]2O[C@@H]2[C@@H](O)[C@H]2[C@H]1CCn1c(=O)n(Cc3cc4c(cc3Cl)OCO4)c(=O)n12`, the activity, negative = inhibition is -4.53% [at 11.4 µM] (inactive).
As to `O=C(Nc1cccc(F)c1)N1CCCC2(CCN(C(=O)c3ccncc3)CC2)C1`, the AC50 was 12600 nM (active).
Consider `CC(=O)c1cc2ccccc2oc1=O`, for which the concentration at half-maximal activity (AC50) is 200 nM (active).
On to `CCc1nc(SCC(=O)NCCc2ccccc2)c2oc3ccccc3c2n1`, for which the half-maximal activity concentration (AC50) is 1580 nM (active).
For `O=c1cc(CO)oc(CN2CCCC2)c1O`, the AC50 result is “inactive”.
As for `C/C(=N/NC(=O)c1ccc(NC(=O)c2ccc(F)cc2)cc1)c1ccccc1`, the AC50 result is “inactive”.
Still for that read-out and setting: the same measure for `Cc1cc(C)cc(Oc2coc3cc(OC(=O)c4cccs4)ccc3c2=O)c1`: 2000 nM (active); for `O=S(=O)(c1ccccc1)N1CCC2(CCN(c3ncccn3)CC2)CC1`: “inactive”.
As for `COc1cc2c(cc1OC)-c1cc(=Nc3c(C)cc(C)cc3C)n(C)c(=O)n1CC2`, the AC50 entry is “inactive”.
Turning to `COC(=O)c1c(C)oc2ccc(N(C(=O)c3ccncc3)S(=O)(=O)c3ccccc3)cc12`, the AC50 was 11200 nM (active).
On to `CC(C)=CCC/C(C)=C/CO/N=C1/C[C@@H](O)[C@@H](O)[C@@H]2[C@@H]3C(=O)N(C4CCCCC4)C(=O)[C@H]3CC[C@H]12`, for which the activity, negative = inhibition was -2.85% [at 11.4 µM] (inactive).
Turning to `O=C(c1cccc(F)c1)N1CCC2(CCN(Cc3cc(C(F)(F)F)cc(C(F)(F)F)c3)CC2)CC1`, the AC50 entry was “inactive”.
Consider `C[n+]1ccccc1/C=N\O`, for which the activity, negative = inhibition was -6.64% [at 25.6 µM] (inactive).
For `CCc1nc(SCC(=O)NNC(=O)C2CCCCC2)c2ccccc2n1`, the AC50 entry was “inactive”.
As to `CCN1C(=O)[C@H]2[C@H]3[C@H](O)[C@H](O)C/C(=N/OCC(C)C)[C@H]3CC[C@@H]2C1=O`, the activity, negative = inhibition is -1.29% [at 11.4 µM] (inactive).
Consider `CC(C)CN1CCC2(CC1)CCN(C(=O)c1cccn1C)CC2`, for which the AC50 result was “inactive”.
For the compound `COC(=O)[C@@H](NC(=O)Nc1ccc(C(C)=O)cc1)C(C)C`, the AC50 result was “inactive”.
On to `CCCC(=O)NNC(=O)CCC(=O)NCc1ccccc1`, for which the AC50 entry is “inactive”.
As to `Cc1cc(C)c(S(=O)(=O)N2CCN(c3ccc([N+](=O)[O-])c(NCc4ccco4)c3)CC2)c(C)c1`, the AC50 result is “inactive”.
On to `COc1ccc2c(c1)nc(SCC(=O)c1ccc(Br)s1)n2C`, for which the AC50 is 7940 nM (active).
